Inconclusive results are not listed. Activity calls are given as the source filed them. Unless noted, calls follow the shape of the dose curve; as a rule, active = well fitted curve in the direction sought with a large enough effect in the repeat runs; inconclusive = weak or mixed curves; inactive = no such curve, though single readings can be large; an effect the other way counts as inactive or inconclusive.
Columns and labels:
[1] = qHTS assay to identify small molecule HDAC inhibitors - cell viability counter screen (AID 1259365); also: series mostly up to about 92 µM; nearly all actives have a fitted effect of over 50% in size
In short: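 After overnight seeding at 1,500 cells per well, wild-type HCT-116 cultures took up compounds in DMSO for 2hr at 37 C. Viable cell content came from luminescence with CellTiter-Glo.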

[2] = qHTS assay to identify small molecule agonists of the sonic hedgehog signaling (Shh) pathway - cell viability counter screen (AID 1259366); also: nearly all actives have a fitted effect of over 50% in size
In short: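 Same-well cytotoxicity read. Gli1-Luc reporter 3T3 cells; compounds 24hr, 37C/5% CO2; CellTiter-Fluor fluorescence.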

[3] = qHTS assay to identify small molecule antagonists of the sonic hedgehog signaling (Shh) pathway - cell viability counter screen (AID 1259367); also: nearly all actives have a fitted effect of over 55% in size
In short: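 Conditioned medium drove Shh signaling in 3T3 Gli1-Luc cells exposed to compounds at 37C and 5% CO2. Viability was determined from CellTiter-Fluor fluorescence, with reagent incubated 1 hr after 23 hr of treatment.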

[4] = qHTS assay to identify small molecule agonists of the sonic hedgehog signaling (Shh) pathway (AID 1259368; calls by dose curve;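 also: NIH/3T3-derived 3T3Gli1-Luc cells carrying a stable Gli1-driven firefly luciferase reporter; series mostly up to about 92 µM; nearly all actives have a fitted effect of over 15% in size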)
In short: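 Hedgehog pathway agonism scored by increased firefly luciferase luminescence in 3T3Gli1-Luc cells treated 24 hr at 37 C; detection used a 30 min room-temperature reagent incubation.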

[5] = qHTS assay to identify small molecule antagonists of the sonic hedgehog signaling (Shh) pathway (AID 1259369; calls by dose curve; also: nearly all actives have a fitted effect of over 45% in size)
In short: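 NIH/3T3 stable Gli1-Luc clone, 2,000 cells/well, 4hr settle; cpd + conditioned medium 24hr; Luc reagent 30min RT; luminescence.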

[6] = target: Estrogen receptor beta (Homo sapiens) (UniProt Q92731); assay: qHTS assay to identify small molecule agonists of the estrogen receptor beta (ER-beta) signaling pathway (AID 1259377; active = well fitted activation curve with a large enough effect in the signal ratio in the repeat runs, not every such curve was filed as active; the % refers to the signal ratio)
Chain of Estrogen receptor beta (Homo sapiens) (Q92731 whole entry, looked up): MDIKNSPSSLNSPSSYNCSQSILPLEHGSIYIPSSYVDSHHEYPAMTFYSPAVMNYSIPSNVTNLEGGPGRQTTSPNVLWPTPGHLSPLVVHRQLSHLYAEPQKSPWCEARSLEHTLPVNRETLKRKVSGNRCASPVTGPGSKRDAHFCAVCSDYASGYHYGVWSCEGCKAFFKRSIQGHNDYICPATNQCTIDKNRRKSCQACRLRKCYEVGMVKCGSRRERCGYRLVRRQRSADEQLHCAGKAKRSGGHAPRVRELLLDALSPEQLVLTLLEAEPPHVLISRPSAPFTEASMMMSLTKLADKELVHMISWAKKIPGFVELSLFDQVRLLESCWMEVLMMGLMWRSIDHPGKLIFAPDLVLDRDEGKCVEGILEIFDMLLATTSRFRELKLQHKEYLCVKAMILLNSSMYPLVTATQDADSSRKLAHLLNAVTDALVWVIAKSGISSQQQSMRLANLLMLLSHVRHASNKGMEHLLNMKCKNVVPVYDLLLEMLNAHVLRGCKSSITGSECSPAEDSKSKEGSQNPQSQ
In short: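 Read-out: beta-lactamase FRET fluorescence. Cell line: ER-beta-UAS-bla HEK293T in 2% charcoal-stripped FBS. Exposure: 16 hr at 37C. Substrate step: 2 h at room temperature.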

[7] = target: Estrogen receptor beta (Homo sapiens) (UniProt Q92731); assay: qHTS assay to identify small molecule antagonists of the estrogen receptor beta (ER-beta) signaling pathway (AID 1259378; active = well fitted inhibition curve with a large enough effect in the signal ratio in the repeat runs, not every such curve was filed as active; the % refers to the signal ratio)
In short: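 ER-beta-UAS-bla HEK293T (GripTite) cells in 2% charcoal-stripped FBS medium were preincubated 6 hr at 37C, dosed with compound, then stimulated with 1 nM E2 (final) for 16 hr; beta-lactamase reporter read by B/G FRET fluorescence after 2 hr substrate loading.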

[8] = qHTS assay to identify small molecule agonists of the androgen receptor (AR) signaling pathway in the presence of an antagonist - cell viability counter screen (AID 1259379);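 also: MDA-kb2 human breast cancer cells carrying an MMTV luciferase reporter; series mostly up to about 92 µM; nearly all actives have a fitted effect of over 25% in size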
In short: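 MDA-kb2 viability measured by CellTiter-Fluor fluorescence in the same wells as the luciferase signal; nilutamide 3.0uM final; 15-point compound titration; 16 hr at 37C.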

[9] = qHTS assay to identify small molecule agonists of the estrogen receptor beta (ER-beta) signaling pathway - cell viability counter screen (AID 1259380); also: nearly all actives have a fitted effect of over 30% in size
In short: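 Measured: luminescence from CellTiter-Glo after 30 min at room temperature, added to wells already read for the LiveBLAzer FRET reporter (2 hr substrate); ER-beta-UAS-bla HEK293T cells had 16 hr compound treatment at 37C, 5% CO2.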

[10] = qHTS assay to identify small molecule antagonists of the estrogen receptor beta (ER-beta) signaling pathway - cell viability counter screen (AID 1259382); also: series mostly up to about 92 µM; nearly all actives have a fitted effect of over 55% in size
In short: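 Readout: luminescence, CellTiter-Glo, same wells as bla assay. System: ER-beta-UAS-bla GripTite HEK293T, 2% charcoal-stripped FBS. Exposure: compounds plus 1nM 17-beta-estradiol, 16 hr, 37C.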

[11] = qHTS assay to identify small molecule agonists or antagonists of the thyroid stimulating hormone receptor (TSHR) signaling pathway - wild type cell line counter screen (AID 1259384; calls by dose curve)
In short: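 Wild-type HEK293 cells were plated 18 h at 37 C/5% CO2, pin-dosed with compound plus Ro20-1724 medium, held 30 min at room temperature, then given cAMP-d2 and anti-cAMP-cryptate; fluorescence was read after 1 h. Fifteen concentrations, triplicate.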

[12] = target: Thyrotropin receptor (Homo sapiens) (UniProt P16473); assay: qHTS assay to identify small molecule antagonists of the thyroid stimulating hormone receptor (TSHR) signaling pathway (AID 1259385; calls by dose curve; also: nearly all actives have a fitted effect of over 20% in size)
Chain of Thyrotropin receptor (Homo sapiens) (P16473 whole entry, looked up): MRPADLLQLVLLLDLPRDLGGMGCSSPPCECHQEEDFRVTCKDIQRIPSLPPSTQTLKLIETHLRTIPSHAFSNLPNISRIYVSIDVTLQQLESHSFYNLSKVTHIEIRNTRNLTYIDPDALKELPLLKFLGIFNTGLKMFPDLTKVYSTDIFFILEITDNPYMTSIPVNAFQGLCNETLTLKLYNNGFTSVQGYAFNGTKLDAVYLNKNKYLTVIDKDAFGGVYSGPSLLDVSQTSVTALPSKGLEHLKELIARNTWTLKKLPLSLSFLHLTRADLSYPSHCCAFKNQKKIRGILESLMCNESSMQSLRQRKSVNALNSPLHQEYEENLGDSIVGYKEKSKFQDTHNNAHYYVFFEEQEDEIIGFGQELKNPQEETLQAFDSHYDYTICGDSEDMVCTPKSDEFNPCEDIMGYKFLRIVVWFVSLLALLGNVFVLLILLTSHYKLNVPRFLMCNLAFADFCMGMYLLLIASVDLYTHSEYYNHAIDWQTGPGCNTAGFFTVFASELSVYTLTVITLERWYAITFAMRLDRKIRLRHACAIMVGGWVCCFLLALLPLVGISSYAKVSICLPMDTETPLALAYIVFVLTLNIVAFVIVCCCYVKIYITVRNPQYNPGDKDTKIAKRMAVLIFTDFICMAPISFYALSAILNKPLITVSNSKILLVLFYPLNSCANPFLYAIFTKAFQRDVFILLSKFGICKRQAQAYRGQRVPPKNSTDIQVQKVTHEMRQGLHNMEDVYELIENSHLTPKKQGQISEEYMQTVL
In short: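 TSHR-HEK293 cells were plated and held 18 h at 37C/5% CO2, then given compound plus Ro20-1724 and stimulated with TSH at 1.5 ng/mL final. After 30 min at room temperature, cAMP was detected with cAMP-d2/anti-cAMP-cryptate (1 h) by fluorescence.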

[13] = qHTS assay to identify small molecule agonists of the estrogen receptor alpha (ER-alpha) signaling pathway in the presence of an antagonist - cell viability counter screen (AID 1259386);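 also: series mostly up to about 92 µM; cells exposed to compounds for 22 h at 37 °C before the viability read; nearly all actives have a fitted effect of over 30% in size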
In short: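 The test measures whether compounds kill ER-alpha reporter cells (VM7Luc4E2) under antagonist co-treatment (ICI-182,780, 10.0nM). Fluorescence from CellTiter-Fluor is read after a 22hr exposure.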

[14] = target: Progesterone receptor (Homo sapiens) (UniProt P06401); assay: qHTS assay to identify small molecule agonists of the progesterone receptor (PR) signaling pathway (AID 1346784; calls by dose curve; also: nearly all actives have a fitted effect of over 30% in size)
Chain of Progesterone receptor (Homo sapiens) (P06401 whole entry, looked up): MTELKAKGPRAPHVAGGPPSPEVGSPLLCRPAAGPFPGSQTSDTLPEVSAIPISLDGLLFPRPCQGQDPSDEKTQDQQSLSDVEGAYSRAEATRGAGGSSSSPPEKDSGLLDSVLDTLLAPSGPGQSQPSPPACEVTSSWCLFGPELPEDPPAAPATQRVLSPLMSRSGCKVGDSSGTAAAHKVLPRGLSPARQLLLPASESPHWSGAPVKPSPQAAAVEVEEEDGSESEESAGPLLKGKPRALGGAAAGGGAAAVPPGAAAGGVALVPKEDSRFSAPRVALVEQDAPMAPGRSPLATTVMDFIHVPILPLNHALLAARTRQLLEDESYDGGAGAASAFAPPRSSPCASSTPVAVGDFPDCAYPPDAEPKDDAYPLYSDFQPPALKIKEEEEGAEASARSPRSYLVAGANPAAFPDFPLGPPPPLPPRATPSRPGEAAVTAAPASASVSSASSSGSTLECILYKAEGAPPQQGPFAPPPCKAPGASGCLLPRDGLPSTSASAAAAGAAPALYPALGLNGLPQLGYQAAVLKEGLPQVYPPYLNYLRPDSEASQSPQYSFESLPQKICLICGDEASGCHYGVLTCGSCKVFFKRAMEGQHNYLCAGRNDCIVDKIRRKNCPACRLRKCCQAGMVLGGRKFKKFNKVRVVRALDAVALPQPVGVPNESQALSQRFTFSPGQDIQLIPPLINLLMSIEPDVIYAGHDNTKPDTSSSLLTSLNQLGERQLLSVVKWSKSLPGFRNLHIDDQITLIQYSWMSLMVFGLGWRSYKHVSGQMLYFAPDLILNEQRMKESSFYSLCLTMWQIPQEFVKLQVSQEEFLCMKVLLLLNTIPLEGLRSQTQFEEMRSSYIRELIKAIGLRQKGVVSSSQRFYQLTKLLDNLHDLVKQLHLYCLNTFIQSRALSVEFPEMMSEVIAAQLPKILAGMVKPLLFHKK
In short: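 Compounds were tested for PR agonism in HEK 293T cells bearing a beta-lactamase gene under UAS control. Treatment lasted 16 hr at 37C; signal came from fluorescence of a FRET substrate.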

[15] = target: Progesterone receptor (Homo sapiens) (UniProt P06401); assay: qHTS assay to identify small molecule antagonists of the progesterone receptor (PR) signaling pathway (AID 1346795; active = well fitted inhibition curve with a large enough effect in the signal ratio in the repeat runs, not every such curve was filed as active; the % refers to the signal ratio)
In short: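 In HEK293T cells bearing the PR-UAS-bla reporter, compound effects on promegestone-driven (1 nM) beta-lactamase expression are assessed after 16 hr using a fluorescent FRET substrate incubated 2 hr at room temperature.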

[16] = qHTS assay to identify small molecule antagonists of the TGF-beta/Smad signaling pathway - cell viability counter screen (AID 1346824); also: nearly all actives have a fitted effect of over 50% in size
In short: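 SBE-bla HEK 293T cells were plated overnight at 37 C, then given compounds in DMSO plus TGF-beta1 (added as 0.25 ng/mL solution) for 5 hr. After the bla read, CellTiter-Glo was added to the same wells and luminescence read after 30 min at room temperature.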

[17] = target: Androgen receptor (Homo sapiens) (UniProt P10275); assay: qHTS assay to identify small molecule agonists of the androgen receptor (AR) signaling pathway in the presence of an antagonist (AID 1259381; calls by dose curve; also: nearly all actives have a fitted effect of over 15% in size)
Chain of Androgen receptor (Homo sapiens) (P10275 whole entry, looked up): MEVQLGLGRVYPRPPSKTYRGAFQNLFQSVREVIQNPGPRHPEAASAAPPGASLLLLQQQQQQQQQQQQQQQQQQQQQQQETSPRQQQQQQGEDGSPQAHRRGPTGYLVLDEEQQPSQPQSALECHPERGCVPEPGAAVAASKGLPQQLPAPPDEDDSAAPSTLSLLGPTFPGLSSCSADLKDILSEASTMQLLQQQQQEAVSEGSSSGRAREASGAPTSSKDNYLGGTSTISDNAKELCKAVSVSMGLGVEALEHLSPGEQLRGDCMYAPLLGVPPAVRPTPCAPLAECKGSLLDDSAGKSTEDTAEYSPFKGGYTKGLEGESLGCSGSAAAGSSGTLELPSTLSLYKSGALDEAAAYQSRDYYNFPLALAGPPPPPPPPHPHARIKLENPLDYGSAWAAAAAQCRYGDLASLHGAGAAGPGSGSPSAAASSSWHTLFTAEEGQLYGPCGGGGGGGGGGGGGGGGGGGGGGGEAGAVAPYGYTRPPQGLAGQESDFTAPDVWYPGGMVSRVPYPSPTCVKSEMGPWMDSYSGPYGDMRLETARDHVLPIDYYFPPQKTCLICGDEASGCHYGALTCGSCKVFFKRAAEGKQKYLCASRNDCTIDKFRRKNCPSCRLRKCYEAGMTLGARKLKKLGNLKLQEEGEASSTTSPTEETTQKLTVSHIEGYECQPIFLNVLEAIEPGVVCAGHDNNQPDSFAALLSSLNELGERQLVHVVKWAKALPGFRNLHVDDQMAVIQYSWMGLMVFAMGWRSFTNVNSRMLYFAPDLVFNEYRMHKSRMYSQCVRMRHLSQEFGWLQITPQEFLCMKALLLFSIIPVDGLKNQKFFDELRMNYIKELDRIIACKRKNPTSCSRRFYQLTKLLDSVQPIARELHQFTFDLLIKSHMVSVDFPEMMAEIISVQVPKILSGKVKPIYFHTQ
In short: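 Luminescent ONE-Glo read, 30min at room temperature, follows 16hr compound exposure (15 concentrations) of MDA-kb2 cells at 37C, 0% CO2, with nilutamide added at 3.0uM final.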

[18] = target: Estrogen receptor (Homo sapiens) (UniProt P03372); assay: qHTS assay to identify small molecule agonists of the estrogen receptor alpha (ER-alpha) signaling pathway in the presence of an antagonist (AID 1259383; calls by dose curve; also: top concentration of the series differs between compounds; nearly all actives have a fitted effect of over 15% in size)
Chain of Estrogen receptor (Homo sapiens) (P03372 whole entry, looked up): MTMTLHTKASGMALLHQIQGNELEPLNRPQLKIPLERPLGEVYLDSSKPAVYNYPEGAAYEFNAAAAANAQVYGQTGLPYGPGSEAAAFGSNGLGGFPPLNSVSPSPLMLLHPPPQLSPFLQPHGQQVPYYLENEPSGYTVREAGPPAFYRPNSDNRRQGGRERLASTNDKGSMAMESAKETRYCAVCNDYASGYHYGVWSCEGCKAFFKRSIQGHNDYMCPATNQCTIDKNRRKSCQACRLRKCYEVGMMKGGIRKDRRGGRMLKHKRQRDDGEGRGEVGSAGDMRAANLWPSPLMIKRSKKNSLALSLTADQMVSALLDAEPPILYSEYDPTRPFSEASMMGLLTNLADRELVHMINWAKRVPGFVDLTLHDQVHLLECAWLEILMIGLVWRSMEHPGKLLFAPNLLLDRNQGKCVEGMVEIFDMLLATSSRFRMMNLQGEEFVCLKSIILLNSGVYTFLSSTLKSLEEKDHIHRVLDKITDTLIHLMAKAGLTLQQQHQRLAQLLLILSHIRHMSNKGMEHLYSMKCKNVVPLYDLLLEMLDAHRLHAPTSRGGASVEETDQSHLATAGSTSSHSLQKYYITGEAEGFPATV
In short: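 Quantitative HTS confirmation: compounds titrated at 15 concentrations onto estrogen-deprived VM7Luc4E2 cells carrying a four-ERE luciferase construct, with ICI-182,780 present at 10.0nM final. Signal is luminescence after 22hr exposure.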

[19] = qHTS assay to identify small molecule antagonists of the progesterone receptor (PR) signaling pathway - cell viability counter screen (AID 1346798); also: series mostly up to about 92 µM; nearly all actives have a fitted effect of over 50% in size
In short: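 Following a 4 hr attachment, PR-UAS-bla HEK293T cells in charcoal-stripped FBS medium were exposed to compounds with R5020 for 16 hr; CellTiter-Glo was added and luminescence read after 30 min at room temperature.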

[20] = qHTS assay to identify small molecule agonists of the progesterone receptor (PR) signaling pathway - cell viability counter screen (AID 1346799; calls by dose curve; also: nearly all actives have a fitted effect of over 45% in size)
In short: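 Here, 3,000 PR-UAS-bla HEK293T cells per well were treated with compounds for 16 hr after a 6 hr preincubation at 37C and 5% CO2; cell viability is the CellTiter-Glo luminescence signal.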

Measured: Potency

Cn1c(=O)c2c(ncn2CCO)n(C)c1=O
not listed: [17] | [18] | [19] | [20]
inactive: all other assays above

C#CCN[C@@H]1CCc2ccccc21
inactive: all assays above

CC(=O)C1C(=O)C=C(C)OC1=O (stereo not drawn)
not listed: [11] | [17] | [19]
inactive: all other assays above

CC(C)C1OCCN1CCOC(=O)NCCCCCCNC(=O)OCCN1CCOC1C(C)C (stereo not drawn)
not listed: [18]
inactive: all other assays above

CC(=O)OCC(=O)Nc1cc(C#N)cc(NC(=O)COC(C)=O)c1Cl
not listed: [13] | [15] | [17] | [19]
inactive: all other assays above

Cc1ncc([N+](=O)[O-])n1CC(C)O (stereo not drawn)
not listed: [11] | [12] | [17] | [20]
inactive: all other assays above

C=C(C)c1cccc(C(C)(C)N=C=O)c1
not listed: [15] | [17] | [18]
inactive: all other assays above

CC(=O)O[Si](C)(OC(C)=O)OC(C)=O
not listed: [12] | [17] | [18]
inactive: all other assays above

Reference: PubChem BioAssay (Tox21)
